Screen size: about 3,600 compounds; about 900 (25%) were called active. A selection follows. Potency and affinity values are given separately. Unmarked numbers belong to inactive results. The rule behind the calls is not given here.
Each compound was assayed against Protein Tat (Human immunodeficiency virus type 1 group M subtype B (isolate HXB2)) (UniProt P04608) (assay: inhibitors of Tat binding to TAR RNA, dose response, counter-screen for Vif-APOBEC3G degradation inhibitor project, biochemical, fluorescence polarization, FAM-labeled TAR RNA (AID 1117361)). Conditions: outcome: dose series up to 100 µM unless noted; series mostly up to 100 µM; inhibition: at the top concentration.
`CCN(CC)C(=O)CSCC(=O)Nc1ccccc1` was tested, and the “inhibition” value was 2.03%. `CCOC(=O)c1ccc(NC(=O)CSc2nnc(Cc3cccs3)n2C)cc1` was tested, and the “inhibition” value was 4.77%. In the case of `O=C(c1c(F)cccc1F)N(Cc1ccccn1)C1CCCC1`, the outcome is reported as “inactive”. For `O=C(CCn1c(=O)c2ccccc2n(CC(=O)NCCC2=CCCCC2)c1=O)NCc1ccco1`, the “inhibition” value was 16.4%. For `O=C(NCCc1ccc(Cl)cc1)C1CCN(C(=O)c2sccc2-n2cccc2)CC1`, the “inhibition” value was 10.2%. For `COc1cc(C(O)P(=O)(OCC(C)C)OCC(C)C)cc(OC)c1OC` (stereo not drawn), the outcome was “inactive”. `Cc1ccc(CNC(=O)C2c3ccccc3C(=O)N3CCc4ccccc4C23)o1` (stereo not drawn) was tested, and the “inhibition” value was 10.9%. For `CN1CCN(C(=O)c2ccc(N(C)S(=O)(=O)c3cccs3)cc2)CC1`, the outcome was “inactive”. For `Cc1ccc(CSC2=Nc3sccc3C3=NC(=O)CN23)cc1`, the “inhibition” value was 25.9%. With `COCC(=O)NCCc1nc2ccccc2[nH]1` the “inhibition” value was 2.03%. For `COCCn1c(N2CCN(c3ccc(OC)cc3)CC2)nc2c1c(=O)[nH]c(=O)n2C`, the outcome was “inactive”. `CCn1c(=N)n(CC(=O)c2ccc(OC)cc2)c2ccccc21` was tested, and the outcome was “inactive”. With `CCCn1c(NC(=O)c2ccco2)nc2ccccc21` the outcome was “inactive”. In the case of `CC(=O)c1sc(NC(=O)C2CCN(C(=O)c3ccccc3C)CC2)nc1-c1ccccc1`, the “inhibition” value is reported as 19%. In the case of `COc1ccc2oc(C(F)(F)C(F)(F)F)cc(=O)c2c1`, the “inhibition” value is reported as 8.87%. For `O=C(CN1CCC(NC(=O)c2cccc(F)c2)CC1)NCc1ccccc1F`, the “inhibition” value was 13.6%. In the case of `CCN(CC)C(=O)CN1C(=O)C2(NC(=O)c3ccccc3N2)c2ccccc21` (stereo not drawn), the outcome is reported as “inactive”. With `Cc1ccc(OC(=O)COc2ccccc2)c(-n2nc3ccccc3n2)c1` the “inhibition” value was 1.36%. With `O=C(NCc1ccncc1)c1ccc(Cn2cc(C(F)(F)F)ccc2=O)cc1` the outcome was “inactive”. For `CC(OC(=O)c1cccs1)C(=O)NCc1ccco1` (stereo not drawn), the “inhibition” value was 3.38%. In the case of `CCc1ccc(NS(=O)(=O)c2cccs2)cc1`, the “inhibition” value is reported as 8.11%. For `COc1cccc(-c2nnc(SCC(=O)OC(C)C)n2N)c1`, the “inhibition” value was 1.35%. With `O=C(c1ccco1)N(Cc1ccc([N+](=O)[O-])cc1)c1ccc(Cl)cc1` the outcome was “inactive”. With `O=C(c1ccco1)N(Cc1ccco1)c1ccc(O)cc1` the outcome was “inactive”. `O=C(Cn1ncc(Cl)c(Cl)c1=O)c1ccc2c(c1)OCCO2` was tested, and the outcome was “inactive”. For `CCCCCCC(=O)N(O)C1CC(=O)N(c2ccc(Br)cc2)C1=O` (stereo not drawn), the “inhibition” value was 9.55%. `Nc1nc(SCC(=O)OCc2ccccc2)[nH]c(=O)c1NC(=O)c1ccco1` was tested, and the “inhibition” value was 0.68%. In the case of `O=C1CC(Nc2ccc(N3CCOCC3)cc2)C(=O)N1CCc1ccccc1` (stereo not drawn), the outcome is reported as “inactive”. With `COc1cc(N2C(=O)C=CC2=O)ccc1N1C(=O)C=CC1=O` the “inhibition” value was 9.02%. `NS(=O)(=O)c1ccc(CCNC2CC(=O)N(Cc3ccccc3)C2=O)cc1` (stereo not drawn) was tested, and the outcome was “inactive”. With `CCNC(=O)CC1C(=O)N(c2ccc(C)cc2)C(=O)N1CCc1ccc(OC)c(OC)c1` (stereo not drawn) the “inhibition” value was 6.82%. In the case of `O=S(=O)(N1CCCCC1)N1CCN(c2ccccc2F)CC1`, the “inhibition” value is reported as 7.43%. In the case of `COc1ccc(Nc2ncc(F)c(N3CCOCC3)n2)cc1`, the outcome is reported as “inactive”. `COc1ccc(CCN2C(=O)c3cccnc3C2=O)cc1OC` was tested, and the “inhibition” value was 4.09%. For `CN1CCN(/C=C(\C#N)S(=O)(=O)c2ccc(Cl)cc2)CC1`, the “inhibition” value was 25.6%. In the case of `S=C(NCc1ccccn1)Nc1ccc(Cl)c(Cl)c1`, the outcome is reported as “inactive”. With `O=C(NCc1ccc(F)cc1)C1CCC(CNc2c(N3CCCCC3)c(=O)c2=O)CC1` (stereo not drawn) the outcome was “inactive”. With `Cc1cc(C)cc(N(CC(=O)NCc2cccnc2)S(C)(=O)=O)c1` the “inhibition” value was 14.2%. For `CCSc1nnc(NC(=O)c2cccc3ccccc23)s1`, the “inhibition” value was 5.41%. `Cc1ccc(C(C)C)c(OCCN(C)C)c1` was tested, and the “inhibition” value was 0.68%. With `Cc1cc(C)cc(CC2CC(=O)N(c3ccc4c(c3)OCCO4)C2=O)c1` (stereo not drawn) the outcome was “inactive”. For `COc1ccc(C2OC(=O)CC2C(=O)N2CCN(c3cc(Cl)ccc3C)CC2)cc1OC` (stereo not drawn), the outcome was “inactive”. For `CCOC(=O)C(C#N)(Cc1ccc2ccccc2n1)Cc1ccc2ccccc2n1`, the “inhibition” value was 1.67%. In the case of `Cc1ccccc1NS(=O)(=O)c1ccc2[nH]cc(C(=O)N(C)Cc3ccco3)c(=O)c2c1`, the outcome is reported as “inactive”. For `CC1CCCCN1CCCNC(=O)C1CCN(c2nc3ccccc3o2)CC1` (stereo not drawn), the “inhibition” value was 2.7%. With `O=C1CC(NCc2ccco2)C(=O)N1CCc1ccccc1` (stereo not drawn) the “inhibition” value was 2.34%. With `O=C(Nc1ccc(COc2ccccc2)cc1)Oc1ccccc1N1CCOCC1` the outcome was “inactive”. In the case of `COc1ccccc1N1C(=O)CC(Sc2nccc(C)n2)C1=O` (stereo not drawn), the “inhibition” value is reported as 7.5%. `CCOc1ccc(Cl)cc1S(=O)(=O)N1CCN(c2ccc(F)cc2)CC1` was tested, and the “inhibition” value was 10.8%. For `COc1ccccc1CNCC(=O)Nc1ccc(N2CCOCC2)cc1`, the “inhibition” value was 6.6%. In the case of `CCN(CC)c1ccc(NC(=O)c2ccco2)cc1`, the outcome is reported as “inactive”. For `O=C(CSc1ccc(Cl)cc1)c1ccco1`, the outcome was “inactive”. For `O=[N+]([O-])c1ccc(-c2c[nH]c(=S)[nH]2)cc1`, the “inhibition” value was 27.2%. `CC1(C)OC(=O)C(=CNC(Cc2c[nH]c3ccccc23)C(=O)O)C(=O)O1` (stereo not drawn) was tested, and the “inhibition” value was 2.05%. `CC(C)(C)c1ccc(OCC(=O)NCCN2CCCC2)cc1` was tested, and the “inhibition” value was 7.43%. `Cc1ccc(S(=O)(=O)N2CCOCC2)cc1C(=O)Nc1nc2ccccc2[nH]1` was tested, and the “inhibition” value was 15.7%. `CC(NC(=O)c1ccco1)C1CCCO1` (stereo not drawn) was tested, and the outcome was “inactive”. With `CC1(C)Cc2c(cnn2-c2ccccc2)C(NC(=O)CCCN2CCCCC2=O)C1` (stereo not drawn) the outcome was “inactive”.

Reference: PubChem BioAssay AID1117361 (Southern Research Institute, 2015)
